Many of the other results were omitted from the sample, so hits are more common in it than they were.
LmPK inhibitor = qHTS Assay for Inhibitors of Leishmania Mexicana Pyruvate Kinase (LmPK) | Q27686 | purified LmPK, Kinase-Glo ATP luminescence, 1 h | Potency, µM (doses to about 57.5 µM), for inactives: at the highest dose activity change, negative = inhibition, actives largely listed as inhibitors | 290,000 compounds, 0.37% hits | AID 1721, 2009; note: potency is the fitted concentration of half-maximal effect; % is set by controls: 0 for no effect and ±100 for the full control effect
Target sequence (Q27686 whole entry, looked up): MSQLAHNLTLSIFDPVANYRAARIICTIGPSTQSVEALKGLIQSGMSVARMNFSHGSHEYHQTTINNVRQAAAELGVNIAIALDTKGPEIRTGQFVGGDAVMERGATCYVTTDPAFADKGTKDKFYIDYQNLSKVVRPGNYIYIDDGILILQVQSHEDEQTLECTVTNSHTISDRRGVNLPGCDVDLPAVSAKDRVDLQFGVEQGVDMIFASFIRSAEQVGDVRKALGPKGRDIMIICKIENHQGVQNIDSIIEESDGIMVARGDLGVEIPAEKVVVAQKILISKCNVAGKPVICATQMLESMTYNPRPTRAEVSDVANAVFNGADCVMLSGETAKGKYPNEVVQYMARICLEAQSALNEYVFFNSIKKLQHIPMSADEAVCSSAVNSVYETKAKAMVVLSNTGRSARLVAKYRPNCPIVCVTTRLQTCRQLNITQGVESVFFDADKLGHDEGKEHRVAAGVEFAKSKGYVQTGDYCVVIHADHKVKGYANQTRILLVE
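0.1 nM LmPK, 0.5 mM PEP, 0.1 mM ADP; 50 mM imidazole pH 7.2, 7 mM MgCl2, 50 mM KCl; 1 h RT. Kinase-Glo luminescence readout, normalized to no-enzyme (full inhibition) and uninhibited wells.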
TbPYK inhibitor = qHTS of Trypanosoma Brucei Inhibitors; pyruvate kinase (Trypanosoma brucei), Q57TT1; TbPYK enzyme, Kinase-Glo Plus ATP luminescence, 45 min; Potency, µM (top dose mostly 76.8 µM), without a hit: top-dose activity, negative = inhibition, hits mostly inhibitors; 410,000 compounds, 0.12% hits; AID 624173, 2012; note: potency is the fitted concentration of half-maximal effect; % is set by controls: 0 for no effect and ±100 for the full control effect; nearly all actives have a fitted effect of over 50% in size
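Glycolytic pyruvate kinase of T. brucei was incubated with substrate, test compound and 130 uM ADP for 45 minutes at room temperature. Luminescent Kinase-Glo Plus signal was measured after 10 minutes.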
Giardia FBPA inh = qHTS Assay for Inhibitors of Fructose-1,6-bisphosphate Aldolase from Giardia Lamblia | purified Giardia FBPA | AID 2451, 2010 | 290,000 compounds, 0.71% hits | Potency, µM (top dose mostly 59.6 µM), for inactives: top-dose activity, negative = inhibition, usual class: inhibitors; note: potency is the fitted concentration of half-maximal effect; % is set by controls: 0 for no effect and ±100 for the full control effect; nearly all actives have a fitted effect of over 55% in size
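Giardia FBPA (40 nM reagent) was preincubated 10 min at RT with compound (up to 57.5 uM final), then substrate plus GAPDH/TPI/NAD/arsenate coupling system with diaphorase/resazurin was added; resorufin fluorescence (525/598 nm) was read after 20 min.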
CHX counter = Cycloheximide Counterscreen for Small Molecule Inhibitors of Shiga Toxin; AID 2314, 2010; 300,000 compounds, 12% hits; cell reporter, cycloheximide protein synthesis inhibition counterscreen; max response, %; in the data active = max response mostly above about 13%, no sharp cut-off; inactive = mostly below about 14%; note: read at 38.3 µM for the half of the compounds with a filed dose; 0% is about no effect
Shiga inhibitor = A qHTS for Small Molecule Inhibitors of Shiga Toxin | Vero cells, Shiga toxin protein synthesis inhibition reporter | inhibition, % at 38.7 µM | 290,000 compounds, 9.2% hits | AID 2315, 2010; in the data active = inhibition mostly above about 28%, no sharp cut-off; inactive = mostly below about 43%; note: 0% is about no effect
RE007 growth inh = qHTS Assay for Inhibitors of the HIV-1 protein Vpr. S. pombe RE007 Vpr strain, BacTiter-Glo ATP luminescence, 24 h. Potency, µM (doses to about 92.2 µM), for inactives: at the top dose activity change, negative = less growth, actives largely listed as inhibitors. 360,000 compounds, 0.21% hits. AID 651644, 2012; active = well fitted falling curve with a large enough effect; inconclusive = small, poorly fitted or top-dose-only effect; inactive = no such curve, though single readings can be large or run the other way; note: potency is the fitted concentration of half-maximal effect; % is set by controls: 0 for no effect and ±100 for the full control effect; nearly all actives have a fitted effect of over 50% in size
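Fission yeast strain RE007, carrying one chromosomally integrated HIV-1 vpr copy, was seeded at OD 0.01 in PMG+AL medium with 23 nL pinned compound. After 24 h at 30 °C and 99% humidity, viability was read by BacTiter-Glo luminescence.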
Numbers without * were called inactive; ? = inconclusive; / = no result given; + = active, no number; [ ] = remark or other dose. Unless noted, calls come from the whole dose curve; as a rule, active = well fitted curve in the direction sought with a large enough effect; inconclusive = small, poorly fitted or top-dose-only effect, or another doubt; inactive = no such curve, though single readings can be large; an effect the other way counts as inactive or inconclusive.

SMILES	LmPK inhibitor	TbPYK inhibitor	Giardia FBPA inh	CHX counter	Shiga inhibitor	RE007 growth inh
COc1ccc(CNC(=O)N2CCc3ccccc3C2)cc1	-1%	3%	5%	16*	58*	0%
C#CCOCCOCCOCCNc1nc(N2CCN(C(=O)[C@H](CC(N)=O)n3cc(C(N)[C@H](C)CC)nn3)CC2)nc(N2CCN(C(=O)[C@H](CC(N)=O)n3cc(C(N)[C@@H](C)CC)nn3)CC2)n1 (some centres not stated)	/	-9%	/	/	/	-13%
Fc1ccccc1OCCSc1nnnn1-c1ccccc1	11%	-2%	-11%	47*	84*	-18%
CCN(CC)S(=O)(=O)c1ccc2c(c1)N(CC(=O)Nc1ccc(C)cc1C)C(=O)C1CCCN21 (configuration not stated)	/	-1%	/	/	/	/
NC(=O)CSc1nc(-c2ccccc2Cl)ns1	-20%	-10%	-6%	45*	19*	5%
COc1cccc(C2=NOC(C(=O)Nc3cccnc3)C2)c1 (configuration not stated)	-3%	2%	2%	-3	32	12%
Cc1ccc(NC(=O)CSc2nccn2C)cc1S(=O)(=O)N1CCOCC1	1%	-5%	-17%	-1	-8	1%
C=CCn1c(SCC(=O)c2cc(C)n(Cc3cccs3)c2C)nnc1-c1ccncc1	-5%	-4%	-22%	7	-7	2%
C#C[C@]1(O)CC[C@H]2[C@@H]3CCC4=CCCC[C@@H]4[C@H]3C(=C)C[C@@]21CC	/	7%	/	/	/	/
Cc1cccc(C)c1OCc1cc(C(=O)NCc2ccc(Cl)s2)no1	-2%	0%	-2%	18*	7	-10%
COc1ccc(C(=O)Nc2nnc(SCC(=O)NC3CCCC3)s2)c(OC)c1	9%	8%	-2%	42*	96*	-6%
COc1ccc(NC(=O)c2c(C)oc3ccc(O)c(CN4CCN(Cc5ccccc5)CC4)c23)cc1Cl	/	4%	/	/	/	/
Cc1ccc(-n2nc3cc(C)c(NC(=S)NC(=O)/C=C/c4ccco4)cc3n2)cc1	-1%	-2%	-3%	70*	+	0%
Cc1ccc(C(=O)N/N=C/c2ccoc2)cc1C	1%	-8%	-4%	41*	63*	14%
O=C(Nc1ccccc1)c1cn(CCBr)cn1	/	-6%	/	/	/	-28%
Cc1ccc(C(C(=O)NC2CCCCC2)N(C(=O)CCCC(=O)Nc2ccccn2)c2ccc3c(c2)OCCO3)cc1 (configuration not stated)	1%	-2%	0%	11*	24	5%
CC(C)(C)OC(=O)N1CCC2(CC1)Oc1ccc(Cl)cc1C(=O)C21CC(c2ccc(Cl)cc2)=NO1 (configuration not stated)	/	-10%	/	/	/	-7%
O=C(C1=NOC(CNc2ncc(C(F)(F)F)cc2Cl)C1)N1CCOCC1 (configuration not stated)	1%	-1%	0%	12	-8	6%
Cc1c(NC(=O)COC(=O)c2ccc(Br)o2)c(=O)n(-c2ccccc2)n1C	8%	-12%	5%	-3	-9	-5%
Cc1cc(C(=O)Nc2ccc3ccccc3c2)oc1C	-13%	4%	-8%	30*	127*	?
COc1ccccc1NC(=O)COc1ccc(Br)cc1CO	2%	2%	2%	21	15	-21%
Nn1c(-c2cccs2)nc2sc3c(c2c1=O)CCCC3	-16%	7%	-3%	35*	108*	?
Nc1ccc(-c2cnc[nH]2)cc1[N+](=O)[O-]	-5%	-4%	-7%	12*	26	-6%
O=C(NCc1ccc(OC(F)(F)F)cc1)C1CC(c2ccccc2[N+](=O)[O-])=NO1 (configuration not stated)	2%	-3%	20%	2	-12	10%
Cc1cc(C(=O)CSc2nc3ccccc3c(=O)[nH]2)c(C)n1CC1CCCO1 (configuration not stated)	1%	-7%	0%	43*	143*	6%
SMILES	LmPK inhibitor	TbPYK inhibitor	Giardia FBPA inh	CHX counter	Shiga inhibitor	RE007 growth inh
Cc1cc(=O)oc2cc(OC3C=CC(C#CC(C)(C)C)OC3CO)ccc12 (configuration not stated)	/	/	-1%[12.9 µM]	/	/	/
Cc1ccc(NC(=O)CSc2ncccn2)c([N+](=O)[O-])c1	0%	7%	1%	28*	82*	9%
Cc1ccc(-c2noc(CNC(=O)COc3ccccc3C)n2)cc1	6%	-18%	9%	-2	-8	6%
O=C(CNc1ccccc1)N/N=C/c1ccc2c(c1)OCO2	4%	-13%	4%	20*	29*	18%
Cc1ccc2nc(CSc3nnc(NC(=O)COc4ccccc4F)s3)cc(=O)n2c1	/	-7%	/	/	/	/
O=[N+]([O-])c1nn(-c2ccccc2)n(O)c1=NCc1ccc2c(c1)OCO2	9%	-2%	-1%	30*	54*	-9%
c1ccc2[nH]c(NN=C3CCCCCC3)nc2c1	?	-3%	0%	44*	110*	-3%
Oc1cccc(/C=N\Nc2nncc(-c3ccccc3)n2)c1	-2%	-12%	1%	64*	50*	6%
Cc1nc(/C(N)=N/OC(=O)c2cccc(Cl)c2)c(C(F)(F)F)o1	-7%	1%	1%	11*	37	9%
Cc1ccccc1CN1C(=O)CS/C1=N/N=C/c1ccco1	5%	0%	-15%	-1	-12	-8%
COc1ccc(NC(=O)c2cc3ccccn3n2)cc1	-6%	-2%	-26%	40*	159	-13%
CCCNC(=O)c1ccc(N2CCC3(CC2)CC(c2cccc(Br)c2)=NO3)c([N+](=O)[O-])c1	0%	-1%	7%	2	-4	-18%
COCCNc1oc(Cc2cccc3ccccc23)nc1C#N	1%	1%	-13%	4	4	18%
CCC(=O)Nc1cccc(NC(=S)NC(=O)c2ccc(Cl)cc2)c1	-4%	-4%	?	22*	24	-4%
Cc1ccc(F)c(NC(=O)c2ccc(Cn3cc(Cl)cn3)cc2)c1	-11%	2%	-2%	39*	37	17%
CCOC(=O)CNC(=O)CSc1ncnc2c1cnn2-c1ccccc1	-4%	-2%	0%	9	-6	4%
CCOC(=O)c1ccc(N2C(=O)CC(N3CCC(O)(c4ccc(Br)cc4)CC3)C2=O)cc1 (configuration not stated)	1%	-9%	4%	4	7	-6%
C/C(=N\NC(=O)c1ccccc1N)c1ccc(NC(=O)Cc2ccccc2)cc1	7%	-1%	0%	36*	65*	4%
O=C(/C=C/c1ccccc1)NCCc1nc2ccccc2[nH]1	6%	-14%	1%	-3	-10	-15%
O=C1C2CC=CCC2C(=O)N1c1ccc(NCCc2ccc(O)cc2)c([N+](=O)[O-])c1 (configuration not stated)	4%	-3%	-4%	33*	63*	11%
Cc1cccc(CSc2nnc(-c3ccco3)n2C)c1	-1%	2%	6%	22*	42	-23%
Cc1occc1C(=O)NN=C1C2CC3CC(C2)CC1C3	1%	-3%	-2%	28*	30*	-7%

From PubChem BioAssay
